Assay results taken from PubChem BioAssay AID1347417 (National Center for Advancing Translational Sciences (NCATS), 2020).
In all, about 120,000 compounds went through this assay and about 5,300 (4.4%) were called active. Inconclusive results (about 22%) are left out. Shown is part of a subset that was picked to be rich in actives. A number with no mark means an inactive call. Calls follow the shape of the dose curve; as a rule, active = well fitted inhibition curve with a large enough effect; inconclusive = small, poorly fitted or top-dose-only effect; inactive = no such curve, though single readings can be large or run the other way.

Test: qHTS Primary assay for Inhibitors of Plasmodium falciparum Dd2 growth in vitro; also: nearly all actives have a fitted effect of over 65% in size;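 as to activity, negative = inhibition: plate controls were DMSO vehicle for no effect and reference drug for full effect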
Conditions: P. falciparum Dd2 growth, SYBR Green, 72 h; series mostly up to 28.9 µM; activity, negative = inhibition: at the top concentration
From the text: Malaria, a parasitic disease spread to humans through the bite of a Plasmodium infected Anopheles mosquito, continues to be a global health burden affecting millions of people, with an estimated 228 million cases and 405,000 deaths in 2018. Concerns about safety and limitations of current antimalarial treatments strongly emphasize the need to develop new therapeutic options. The scarce number of chemotypes and validated drug targets with efficacy against the liver stage, have hindered development of new antimalarials. To address this, a chemoprophylactic drug discovery effort was conducted through a combined phenotypic high-throughput asexual blood stage and liver stage screen, providing a robust foundation to identify liver-stage active lead chemotypes. Compounds were initially screened against Plasmodium falciparum Dd2 strain parasites using a in vitro SYBRGreen-1 based 72 hr proliferation assay to identify novel chemotypes to advance to liver stage assays. NIH/NCATS Early Translation Branch Assay Submitter (PI): Anton Simeonov Ph.D.
Malaria-vivax Assay Protocol: PROTOCOL TABLE (as described by Inglese et al., 2007) SEQUENCE No. (e.g., 1, 2, 3, etc.); […] (e.g., Cells, Incubation, Reagent, etc.); VALUE; DESCRIPTION SEQUENCE, Parameter, Description 1; Reagent; 3 uL complete malaria growth medium, 1536 TC treated Black clear bottom plate 2; Controls; 23 nL positive control artesunate (300 nM final) to column 1; Neutral control DMSO to columns 2-4 3; Compound; 23 nL of compounds in dose response concentration (29 uM to 0.5 nM final) 4; Reagent; 5 uL malaria infected red blood cells (2.5% hematocrit final, 0.3% parasitemia 5; Time; 72 hours at 37C (5% O2, 5% CO2, 90% N2; 95% Rh) 6; Reagent; 2 uL lysis buffer/SYBRGreen-1, 25 sec shake immediately following dispense 7; Time; ~16 hours at 37C (5% O2, 5% CO2, 90% N2; 95% Rh) 8; Detector; EnVision (PerkinElmer) bottom read at 485/14nm excitation and 535/25 nm emission NOTES (numbers refer to sequence above): 1; Complete Malaria Growth Media: 1X RPMI-1640 w/L-glutamine, 5.5g/L Albumax II, 367 uM Hypoxanthine, 25 mM HEPES, 0.25% Sodium Bicarbonate, 35 uM Gentamicin sulfate 2; Controls were added using the Kalypsis Pintool (Wako USA) equipped with 1536 pinhead 3; Compounds were added in a 7-point, titration with a high final concentration of 29 uM by Pintool from seven inter-plate titrations of library plates and two DMSO control plates at the beginning and end (see Yasgar et al., 2008). 4; Red blood cells infected with Plasmodium falciparum Dd2 parasites were used. 6; Lysis buffer: 20 mM Tris-HCl, 10 mM EDTA, 0.16% Saponin, 1.6% Triton-X, 10X SYBR Green. REFERENCE: Inglese J, Shamu CE, Guy RK. 2007. Reporting data from high-throughput screening of small-molecule libraries. Nat Chem Biol. doi:10.1038/nchembio0807-438 Yasgar A, Shinn P, Jadhav A, Auld D, Michael S, Zheng W, Austin CP, Inglese J, Simeonov A. 2008. Compound Management for Quantitative High-Throughput Screening. J Lab Autom 13:79-89. doi:10.1016/j.jala.2007.12.004
Potency is read from the fitted curve at half-maximal effect.

Structure (SMILES) | activity, negative = inhibition | Potency | outcome
CCn1cc(C(=O)N2CCN(c3cc(Cl)ccc3C)CC2)c(=O)c2cc(S(=O)(=O)N3CCCC3)ccc21 | 1.19% |  | 
Cc1cccc(C(=O)N2CCC(CC(=O)NCc3ccccc3)C2)c1 (centres undefined) | 23.5% |  | 
Cc1cc(CNC(=O)C2CCCN(C3CCN(CCc4ccccc4)CC3)C2)on1 (centres undefined) | -24.4% |  | 
Cc1ccc(C2CC(=O)Nc3c2c(C2CC2)nn3C)c(C)c1F (centres undefined) | -20.9% |  | 
O=[S+]([O-])(Nc1cccnc1)c1ccc2c(c1)OCCN(Cc1ccc(F)cc1)C2 |  |  | inactive [at 44.1 µM]
Cc1c[nH]c(CN2CCCC(CCc3ccc(F)cc3F)C2)c(C)c1=O (centres undefined) |  | 10 µM (active) | 
O=Cc1cccc(N2CCN(C(=O)N3CCCC3)CC2=O)c1 |  |  | inactive
COc1ccc(S(=O)(=O)c2c(Nc3cccc(Cl)c3)sc(C(=O)c3ccccc3)c2N)cc1 |  | 8.91 µM (active) | 
CC(=O)NCCc1ncc(C)n1C1CCCCC1 | -23.6% |  | 
COc1cccc(N2C(=O)NC(=NC3CCCCC3)C23CCN(CC2CC2)CC3)c1 | -3.09% |  | 
Cn1nccc1CN1CCc2nc(C3CC3)nc(-c3ccc(O)cc3)c2C1 |  |  | inactive
CCC1Oc2ccc(NC(=O)c3cccs3)cc2CN(Cc2ccc(F)cc2)C1=O (centres undefined) | -11.1% |  | 
Cc1cccc(-c2cccc(CN)c2)c1 |  | 11.2 µM (active) | 
COc1ccc(NC(=O)Cn2c(=O)n(Cc3ccc(C(=O)NCc4ccccc4Cl)cc3)c(=O)c3ccccc32)cc1 |  | 10 µM (active) | 
Cc1cccc(NC(=O)CSc2nc(-c3ccco3)cc(C(F)(F)F)n2)c1C | 12.1% |  | 
CCOC(=O)C1(Cc2ccc(F)cc2F)CCCN(Cc2cccc(OC)c2O)C1 (centres undefined) |  | 3.16 µM (active) | 
CC(C)C(=O)N1CCC(OC2CCN(Cc3ccccc3)CC2)CC1 | -28.6% |  | 
O=C1NCCCCCCN(Cc2ccncc2)[C@@H]2CN(C(=O)Nc3ccc4c(c3)OCCO4)CC[C@@H]12 |  |  | inactive
Cc1nn2c(c1-c1ccnn1C(C)C)N(CC1CCOCC1)CCC2 | -17% [at 44.1 µM] |  | 
COc1ccc(OCC2CCN(CC3(O)CCCNC3)CC2)cc1 (centres undefined) |  | 12.6 µM (active) | 

Structure (SMILES) | activity, negative = inhibition | Potency | outcome
Oc1ccccc1CN1CCOC[C@H]1c1ncc(-c2ccc(C(F)(F)F)cc2)[nH]1 |  | 1.26 µM (active) | 
COc1ccc(NC(=O)Cn2cc(C(=O)c3ccncc3)c(=O)c3cc(C)ccc32)cc1Cl | -12.7% |  | 
CC(C)CN1C(=O)c2ccccc2C(C(=O)NCc2ccccn2)C12CCCC2 (centres undefined) | -1.43% |  | 
CCN1CCc2nc3sc(C(=O)Nc4ccccc4OC(F)(F)F)c(N)c3cc2C1 |  | 10 µM (active) | 
O=C1Nc2ccccc2CC12CCCN2Cc1ccccc1 (centres undefined) |  | 10 µM (active) | 
O=C1CC(c2ccccc2)N(Cc2ccncc2)CCCN(Cc2cccnc2)CCN1 (centres undefined) |  | 4.47 µM (active) | 
CCOc1ccccc1C(=O)N1CCC2(CC1)CN(C(C)=O)CC2COC (centres undefined) | -6.6% |  | 
COc1ccc(CN2C[C@H]3CN(Cc4ccccc4)CCN3C2=O)cc1 |  |  | inactive [at 44.1 µM]
CC(=O)N(C1CC1)C1CCOC2(CCN(C(=O)CCc3ccccc3)CC2)C1 (centres undefined) |  |  | inactive
CCCC(c1cccs1)n1cc(-c2cncnc2)nn1 (centres undefined) |  |  | inactive
CCn1c(=O)c2cc(C(=O)NCCc3ccc(Cl)cc3)sc2c2ccccc21 | 5.17% |  | 
Cc1ccc2c(C(=O)O)cc(NC(=O)C(C)C)cc2n1 | 24% |  | 
CCOC(=O)c1[nH]ncc1CN1CCCC(Cc2ccc(F)cc2F)(C(=O)OCC)C1 (centres undefined) | -6.69% |  | 
Cc1noc(C)c1C(=O)N1CCCC(CCc2ccc(F)cc2F)C1 (centres undefined) | -8.48% |  | 
CN(C)C(=O)c1nc(-c2cccnc2)c2ccccn12 | 1.95% [at 44.1 µM] |  | 
O=C1NCc2ccccc2CC12CCCN(CC1CCCCC1)C2 (centres undefined) | -23% |  | 
O=C(c1cccc(Cl)c1)N1CCC2(CC1)NCc1ccccc1NC2=O | 13.6% |  | 
O=C(O)CCn1ncc2cc(OC3CCN(C(=O)C4CCCC4)CC3)ccc21 |  |  | inactive
CCOc1ccc(C(=O)N2CCCN(C(=O)C3CC3)c3ccccc32)cc1 |  |  | inactive; activator; fitted 1.7783 uM
CNC(=O)[C@@H]1CN(C(=O)Cc2cccnc2)C[C@H]1COC | 22.4% |  | 

Structure (SMILES) | activity, negative = inhibition | Potency | outcome
Cc1cc(C)cc(NC(c2nnc(-c3cccc(F)c3)o2)c2ccc(F)cc2Cl)c1 (centres undefined) |  | 3.55 µM (active) | 
COc1ccc(-c2c(C)c3ccc(O)c(CN4CCCC4)c3oc2=O)cc1OC | -20.1% |  | 
CCN1CC2(CCN(C(=O)c3cc4c(nc3OC)CCC4)CC2)OC1=O | 6% |  | 
Cc1ccc(S(=O)(=O)c2c(Nc3cccc(Cl)c3)sc(C(=O)c3ccc4c(c3)OCO4)c2N)cc1 |  | 7.94 µM (active) | 
COc1ccc([C@H]2C[C@@H](O)[C@@H](O)[C@@H]2NC(=O)c2ccccc2)cc1 | -24.6% [at 44.1 µM] |  | 
O=C1COc2ccc(-c3cncnc3)nc2CN1Cc1ccc(F)cc1 |  |  | inactive [at 44.1 µM]
Cc1ccc(S(=O)(=O)Nc2nc3c(s2)C[C@@H]2[C@](C)(CO)[C@H](O)CC[C@@]2(C)[C@@H]3CC(=O)O)cc1 | -8.19% |  | 
O=C(NCCc1ccc(Cl)cc1)c1ccc2nc(CCc3ccccc3)oc2c1 | 47.5% |  | 
CC1=C[C@@H](CNS(C)(=O)=O)[C@H](C(C)C)C[C@H]1Cc1nc2ccccc2[nH]1 | -20.9% [at 44.1 µM] |  | 
CCc1noc(C)c1C(=O)N1CC[C@@H](NC(=O)c2ccccn2)[C@H](O)C1 |  |  | inactive
COc1ccccc1C(=O)N1CCC(n2cnnc2C2CC2)CC1 | 8.5% |  | 
O=C([C@@H]1CCCN1C1CCNCC1)N1CCN(Cc2cccnc2)CC1 | -4.31% |  | 
COc1cccc(CCC(=O)N2CCCC2c2nc(C3CCOCC3)no2)c1 (centres undefined) | -2.39% |  | 
COc1ccc(CNC(=O)c2ccc3c(O)c(S(=O)(=O)c4ccccc4)c(=O)[nH]c3c2)cc1 | -18.4% |  | 
COc1ccc(C(=O)N2CCCC3(C2)C(=NC2CCCC2)NC(=O)N3c2cc(F)cc(F)c2)cc1 (centres undefined) | -18.2% |  | 
O=C(NC1CCCC1)N1CCC(Oc2ccc(-c3noc(C4CC4)n3)cc2)C1 (centres undefined) | 5.78% [at 5.79 µM] |  | 
O=C(NCc1ccco1)N1CC2CC(C1)[C@H]1CCCC(=O)N1C2 (some centres undefined) | -10.7% |  | 
COCc1cn([C@H]2CO[C@H]3[C@@H]2OC[C@H]3OC(=O)Nc2cccc(C#N)c2)nn1 |  |  | inactive [at 44.1 µM]
CC(=O)NCCC(=O)N1Cc2ccccc2CC2(CCCCN2CC2CCNC2)C1 (centres undefined) | 11.9% |  | 
